Unmarked numbers belong to inactive results.
How the values were obtained:
Assay in all cases: log2 ratio of Biotin-Ahx-Ub-VS probe labelling (fragment/DMSO); higher = less target engagement (more negative = stronger competition), active = hit call of the paper (q ≤ 0.05, log2 ratio ≤ -1)
Conditions in all cases: compound concentration: 200 uM; treatment time: 3 h
USP19 = target: T1, USP19 (UniProt O94966)
T1 sequence (whole entry): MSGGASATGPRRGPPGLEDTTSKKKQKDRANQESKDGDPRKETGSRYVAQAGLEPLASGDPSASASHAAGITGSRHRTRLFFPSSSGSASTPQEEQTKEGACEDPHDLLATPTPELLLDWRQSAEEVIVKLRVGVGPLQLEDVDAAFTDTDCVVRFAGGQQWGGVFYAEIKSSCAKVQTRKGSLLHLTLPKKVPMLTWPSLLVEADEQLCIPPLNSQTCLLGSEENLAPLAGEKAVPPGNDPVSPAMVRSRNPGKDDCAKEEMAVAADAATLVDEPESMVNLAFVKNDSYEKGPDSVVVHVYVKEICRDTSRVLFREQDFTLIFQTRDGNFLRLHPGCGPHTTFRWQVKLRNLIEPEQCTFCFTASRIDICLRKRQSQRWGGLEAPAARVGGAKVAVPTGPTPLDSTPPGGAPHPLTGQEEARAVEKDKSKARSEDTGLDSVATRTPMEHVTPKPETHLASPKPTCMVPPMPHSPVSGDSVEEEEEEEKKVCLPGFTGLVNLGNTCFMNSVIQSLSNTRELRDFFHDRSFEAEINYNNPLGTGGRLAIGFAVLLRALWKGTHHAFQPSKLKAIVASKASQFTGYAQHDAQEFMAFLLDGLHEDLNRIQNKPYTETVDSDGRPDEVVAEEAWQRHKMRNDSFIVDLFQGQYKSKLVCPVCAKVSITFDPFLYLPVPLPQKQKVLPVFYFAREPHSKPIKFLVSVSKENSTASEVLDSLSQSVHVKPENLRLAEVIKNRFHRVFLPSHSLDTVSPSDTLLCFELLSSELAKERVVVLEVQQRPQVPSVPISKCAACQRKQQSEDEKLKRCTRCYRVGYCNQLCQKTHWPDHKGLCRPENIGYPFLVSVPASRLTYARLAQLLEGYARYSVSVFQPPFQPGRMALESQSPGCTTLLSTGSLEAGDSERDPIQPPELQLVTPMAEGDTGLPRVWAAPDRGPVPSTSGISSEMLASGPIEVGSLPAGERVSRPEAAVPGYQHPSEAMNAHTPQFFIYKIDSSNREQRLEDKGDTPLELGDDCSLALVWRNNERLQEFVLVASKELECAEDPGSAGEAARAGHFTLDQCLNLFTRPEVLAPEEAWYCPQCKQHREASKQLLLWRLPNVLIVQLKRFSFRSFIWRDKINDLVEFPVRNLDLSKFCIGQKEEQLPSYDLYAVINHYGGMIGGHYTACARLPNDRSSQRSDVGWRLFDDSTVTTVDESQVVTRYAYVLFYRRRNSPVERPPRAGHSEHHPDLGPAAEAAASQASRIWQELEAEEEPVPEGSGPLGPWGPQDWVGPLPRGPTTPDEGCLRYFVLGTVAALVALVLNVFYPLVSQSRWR
In short: (§1)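 The table lists average log2 ratios of fragment over vehicle, from an unpaired t-test on global-median-normalised Spectronaut label-free quantities. Proteins with ≥2 unique peptides were used. Samples were HEK293T lysate (495 µg) treated in triplicate with fragment at 200 µM or vehicle for 3 h, then with Biotin-Ahx-Ub-VS (0.5 µM final) for 1 h, with labelled DUBs NeutrAvidin-enriched and run by diaPASEF LC-MS/MS.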

USP22 = target: T2, USP22 (UniProt Q9UPT9)
T2 sequence (whole entry): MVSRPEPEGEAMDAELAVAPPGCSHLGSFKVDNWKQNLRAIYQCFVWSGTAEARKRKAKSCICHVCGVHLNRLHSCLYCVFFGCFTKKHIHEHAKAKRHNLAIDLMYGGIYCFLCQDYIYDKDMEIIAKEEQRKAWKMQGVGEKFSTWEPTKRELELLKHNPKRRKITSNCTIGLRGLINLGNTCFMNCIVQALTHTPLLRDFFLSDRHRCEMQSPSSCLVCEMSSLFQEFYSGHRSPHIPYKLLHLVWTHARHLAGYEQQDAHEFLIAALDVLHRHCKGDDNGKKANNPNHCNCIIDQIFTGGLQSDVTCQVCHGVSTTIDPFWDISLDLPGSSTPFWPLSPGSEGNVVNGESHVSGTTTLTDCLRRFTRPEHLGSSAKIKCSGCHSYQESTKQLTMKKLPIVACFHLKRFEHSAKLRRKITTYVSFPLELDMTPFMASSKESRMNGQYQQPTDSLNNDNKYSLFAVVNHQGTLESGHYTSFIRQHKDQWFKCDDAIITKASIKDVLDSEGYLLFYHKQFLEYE
In short: as §1

USP24 = USP24 (UniProt Q9UPU5)
Sequence of USP24 (Q9UPU5 whole entry): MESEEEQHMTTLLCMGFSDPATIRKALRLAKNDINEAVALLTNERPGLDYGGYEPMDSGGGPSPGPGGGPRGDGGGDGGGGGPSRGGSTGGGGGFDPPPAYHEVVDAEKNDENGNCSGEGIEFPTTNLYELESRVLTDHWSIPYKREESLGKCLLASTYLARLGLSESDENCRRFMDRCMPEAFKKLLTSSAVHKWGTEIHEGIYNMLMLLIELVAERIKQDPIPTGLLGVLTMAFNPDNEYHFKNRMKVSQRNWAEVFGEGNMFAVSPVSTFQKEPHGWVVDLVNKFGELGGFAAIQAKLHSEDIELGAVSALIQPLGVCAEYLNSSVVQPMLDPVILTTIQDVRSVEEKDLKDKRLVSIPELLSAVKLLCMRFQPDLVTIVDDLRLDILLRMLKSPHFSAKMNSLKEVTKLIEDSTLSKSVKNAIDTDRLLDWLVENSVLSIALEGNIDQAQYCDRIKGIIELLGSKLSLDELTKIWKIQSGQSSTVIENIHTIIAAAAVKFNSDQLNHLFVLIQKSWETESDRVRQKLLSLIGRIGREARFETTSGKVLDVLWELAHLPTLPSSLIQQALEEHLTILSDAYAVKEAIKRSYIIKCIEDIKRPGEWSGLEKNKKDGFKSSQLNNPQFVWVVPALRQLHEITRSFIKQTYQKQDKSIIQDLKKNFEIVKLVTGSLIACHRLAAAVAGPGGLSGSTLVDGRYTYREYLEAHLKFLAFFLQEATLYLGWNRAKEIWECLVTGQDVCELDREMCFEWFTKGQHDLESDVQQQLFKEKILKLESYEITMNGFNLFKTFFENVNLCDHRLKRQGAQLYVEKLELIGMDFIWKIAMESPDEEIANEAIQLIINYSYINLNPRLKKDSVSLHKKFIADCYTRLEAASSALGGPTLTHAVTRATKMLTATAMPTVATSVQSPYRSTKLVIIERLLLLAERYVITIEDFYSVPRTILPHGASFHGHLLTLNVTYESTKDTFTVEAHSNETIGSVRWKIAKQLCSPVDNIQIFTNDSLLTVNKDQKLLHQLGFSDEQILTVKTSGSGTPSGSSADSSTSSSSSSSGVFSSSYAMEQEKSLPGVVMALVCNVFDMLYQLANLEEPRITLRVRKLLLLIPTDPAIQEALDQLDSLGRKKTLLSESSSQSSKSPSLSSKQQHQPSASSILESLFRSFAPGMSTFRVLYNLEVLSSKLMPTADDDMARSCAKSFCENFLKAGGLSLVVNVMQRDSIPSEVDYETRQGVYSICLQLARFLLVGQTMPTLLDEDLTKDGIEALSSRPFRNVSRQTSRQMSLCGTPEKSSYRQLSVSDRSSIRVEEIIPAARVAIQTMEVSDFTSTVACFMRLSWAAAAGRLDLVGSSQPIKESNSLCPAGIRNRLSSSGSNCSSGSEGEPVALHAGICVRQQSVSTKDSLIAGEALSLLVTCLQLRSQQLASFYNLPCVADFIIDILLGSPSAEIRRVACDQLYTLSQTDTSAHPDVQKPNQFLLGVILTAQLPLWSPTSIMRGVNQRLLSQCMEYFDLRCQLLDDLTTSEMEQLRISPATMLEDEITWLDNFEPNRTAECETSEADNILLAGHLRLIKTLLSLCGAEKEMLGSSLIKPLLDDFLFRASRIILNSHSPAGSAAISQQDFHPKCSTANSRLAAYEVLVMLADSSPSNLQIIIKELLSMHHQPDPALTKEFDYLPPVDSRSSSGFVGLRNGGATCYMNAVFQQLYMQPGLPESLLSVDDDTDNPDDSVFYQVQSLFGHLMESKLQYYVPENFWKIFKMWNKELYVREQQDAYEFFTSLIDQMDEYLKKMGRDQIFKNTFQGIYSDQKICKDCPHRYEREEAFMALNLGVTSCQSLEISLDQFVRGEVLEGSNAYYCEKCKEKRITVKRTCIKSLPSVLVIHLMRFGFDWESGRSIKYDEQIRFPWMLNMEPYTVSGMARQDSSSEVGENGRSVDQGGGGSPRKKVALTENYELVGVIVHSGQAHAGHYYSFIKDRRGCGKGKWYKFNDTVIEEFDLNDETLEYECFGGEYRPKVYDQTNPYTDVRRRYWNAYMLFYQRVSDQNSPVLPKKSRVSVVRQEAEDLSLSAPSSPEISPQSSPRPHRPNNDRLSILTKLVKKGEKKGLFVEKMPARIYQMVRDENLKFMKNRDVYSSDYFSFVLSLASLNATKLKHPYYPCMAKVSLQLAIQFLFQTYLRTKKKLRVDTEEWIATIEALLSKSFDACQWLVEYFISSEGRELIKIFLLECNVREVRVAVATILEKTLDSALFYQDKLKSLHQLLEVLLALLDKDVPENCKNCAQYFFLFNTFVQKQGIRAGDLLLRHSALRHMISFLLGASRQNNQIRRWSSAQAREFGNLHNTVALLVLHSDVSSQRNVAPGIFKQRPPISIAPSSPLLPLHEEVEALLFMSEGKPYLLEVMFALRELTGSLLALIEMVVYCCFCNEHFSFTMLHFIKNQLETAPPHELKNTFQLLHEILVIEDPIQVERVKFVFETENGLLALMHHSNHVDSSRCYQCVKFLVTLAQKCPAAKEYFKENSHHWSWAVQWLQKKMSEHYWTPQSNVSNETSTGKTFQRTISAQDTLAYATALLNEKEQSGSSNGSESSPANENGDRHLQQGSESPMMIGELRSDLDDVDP
In short: as §1

USP25 = target: T3, USP25 (UniProt Q9UHP3)
T3 sequence (whole entry): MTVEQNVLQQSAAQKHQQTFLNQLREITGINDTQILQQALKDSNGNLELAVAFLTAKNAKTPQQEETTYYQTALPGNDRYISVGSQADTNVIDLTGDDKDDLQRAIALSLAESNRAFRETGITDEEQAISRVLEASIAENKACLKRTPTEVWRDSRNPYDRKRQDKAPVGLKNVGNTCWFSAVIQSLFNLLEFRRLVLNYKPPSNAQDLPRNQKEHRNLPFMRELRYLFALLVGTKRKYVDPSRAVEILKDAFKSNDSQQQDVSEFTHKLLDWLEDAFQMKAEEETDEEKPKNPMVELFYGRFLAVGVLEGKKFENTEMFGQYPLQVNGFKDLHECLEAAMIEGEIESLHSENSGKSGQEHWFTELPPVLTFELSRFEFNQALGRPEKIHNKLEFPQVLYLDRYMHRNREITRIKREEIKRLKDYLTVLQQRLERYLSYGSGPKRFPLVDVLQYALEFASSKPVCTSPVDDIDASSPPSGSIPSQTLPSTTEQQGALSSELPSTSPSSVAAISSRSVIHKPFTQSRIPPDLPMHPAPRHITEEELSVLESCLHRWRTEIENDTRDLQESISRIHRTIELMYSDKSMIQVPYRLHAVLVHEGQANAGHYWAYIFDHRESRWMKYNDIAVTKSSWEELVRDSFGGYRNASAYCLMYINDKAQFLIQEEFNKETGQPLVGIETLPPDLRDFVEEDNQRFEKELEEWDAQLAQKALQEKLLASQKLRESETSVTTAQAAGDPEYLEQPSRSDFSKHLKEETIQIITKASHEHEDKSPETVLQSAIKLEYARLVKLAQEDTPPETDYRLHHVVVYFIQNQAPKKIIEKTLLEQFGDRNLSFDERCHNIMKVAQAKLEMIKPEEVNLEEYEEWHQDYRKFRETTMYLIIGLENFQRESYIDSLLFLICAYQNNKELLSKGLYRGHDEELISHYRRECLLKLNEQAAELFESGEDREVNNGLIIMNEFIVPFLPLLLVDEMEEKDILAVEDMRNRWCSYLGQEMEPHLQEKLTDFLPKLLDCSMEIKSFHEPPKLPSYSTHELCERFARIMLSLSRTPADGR
In short: as §1

USP28 = target: T4, USP28 (UniProt Q96RU2)
T4 sequence (whole entry): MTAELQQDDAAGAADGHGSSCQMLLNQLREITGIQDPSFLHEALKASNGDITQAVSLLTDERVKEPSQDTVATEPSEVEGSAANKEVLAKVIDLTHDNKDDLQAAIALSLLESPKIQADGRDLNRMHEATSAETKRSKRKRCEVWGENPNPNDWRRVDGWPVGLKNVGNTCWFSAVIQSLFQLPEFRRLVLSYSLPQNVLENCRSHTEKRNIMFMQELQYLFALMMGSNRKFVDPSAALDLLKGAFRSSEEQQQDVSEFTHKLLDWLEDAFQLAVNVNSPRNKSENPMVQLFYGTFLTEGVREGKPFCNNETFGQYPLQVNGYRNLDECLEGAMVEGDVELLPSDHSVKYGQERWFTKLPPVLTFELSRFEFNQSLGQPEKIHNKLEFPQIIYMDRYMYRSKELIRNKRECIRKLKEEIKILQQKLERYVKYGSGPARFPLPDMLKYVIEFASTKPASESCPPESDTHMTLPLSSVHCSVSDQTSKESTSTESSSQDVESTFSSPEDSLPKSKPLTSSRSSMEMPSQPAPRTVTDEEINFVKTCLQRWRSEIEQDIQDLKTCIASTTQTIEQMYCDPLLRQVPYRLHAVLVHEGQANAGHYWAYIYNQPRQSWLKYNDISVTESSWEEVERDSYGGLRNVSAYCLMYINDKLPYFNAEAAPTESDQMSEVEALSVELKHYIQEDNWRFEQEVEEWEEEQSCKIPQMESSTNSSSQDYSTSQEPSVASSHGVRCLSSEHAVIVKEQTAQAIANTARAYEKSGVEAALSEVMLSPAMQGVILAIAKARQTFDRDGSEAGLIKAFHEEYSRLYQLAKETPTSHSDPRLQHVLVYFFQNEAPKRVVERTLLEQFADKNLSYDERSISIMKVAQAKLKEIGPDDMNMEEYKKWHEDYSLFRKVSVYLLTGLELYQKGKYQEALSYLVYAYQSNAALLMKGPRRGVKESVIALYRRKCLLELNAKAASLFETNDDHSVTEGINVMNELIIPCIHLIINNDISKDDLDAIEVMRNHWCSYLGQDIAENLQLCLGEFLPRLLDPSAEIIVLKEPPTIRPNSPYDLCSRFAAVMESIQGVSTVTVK
In short: as §1

O=C(CCl)Nc1ccc2c(c1)OC(F)(F)O2
log2 ratio of Biotin-Ahx-Ub-VS probe labelling (USP19): -0.102 | log2 ratio of Biotin-Ahx-Ub-VS probe labelling (USP22): -0.358 | log2 ratio of Biotin-Ahx-Ub-VS probe labelling (USP24): -1.19 (active) | log2 ratio of Biotin-Ahx-Ub-VS probe labelling (USP25): -0.541 | log2 ratio of Biotin-Ahx-Ub-VS probe labelling (USP28): -1.3 (active)
